Experimental findings from PubChem BioAssay (NCATS) are described below.

Records with an inconclusive call do not appear. Values without a mark were called inactive. Calls come from the whole dose curve; as a rule, active = well fitted activation curve with a large enough effect; inconclusive = small, poorly fitted or top-dose-only effect; inactive = no such curve, though single readings can be large or run the other way.

The nature of the assay: qHTS for Activators of Parkin Expression: LOPAC Validation Assay (FLuc Reporter) (AID 720573;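 note: 0% = DMSO and 100% = positive control compounds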). The following applies: Cell line, PRKN promoter firefly luciferase reporter; series mostly up to 46.1 µM; activation: at the top concentration. The gist of the method: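 Readout is FLuc luminescence from neuronal reporter cells (Parkin promoter, FLuc plus NLuc) after 24 h compound exposure in dose response. Values normalized to neutral DMSO and positive-control compounds.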
(In general: qHTS replaces the single test concentration by a dilution series.)
On to `O=C(O)CCC(=O)N1CCCC1C(=O)O` (stereo unspecified), for which the “activation” value was -8.41%. Regarding `O=c1[nH]c2cc(Cl)ccc2c(O)c1-c1ccc(Oc2ccccc2)cc1`, the “activation” value is 3.15%. `O=C1OC(=O)C2C3CCC(O3)C12` (stereo unspecified): the “activation” value is 7.1%. Regarding `N#Cc1cc([N+](=O)[O-])c2sc(C(N)=O)[n+]([O-])c2c1`, the “activation” value is -46.2%. The value for `CC(C)[C@@H]1CC[C@@H](C)C[C@@H]1P(=O)(c1ccccc1)c1ccccc1` was -9.8%; that for `COc1ccc2c(c1)c(CC(=O)O)c(C)n2Cc1ccc(Cl)cc1` was -6.68%. For the compound `CC[N+](CC)(CC)CC(=O)Nc1c(C)cccc1C`, the “activation” value is -2.91%. The value for `CC(C)(C)c1ccc(/C=C/C(=O)Nc2ccc3c(c2)OCCO3)cc1` was 4.21%; that for `O=C(O)c1ccccc1Nc1cccc(OCc2ccc3ccccc3n2)c1` was -1.82%; that for `Cc1ccccc1/C=C/C1=NCCN1` was -15.5%. The value for `O=S(=O)(c1cccc2c(Cl)cccc12)N1CCCNCC1` was -9.71%.

In the case of `Cn1c(=O)c2c(nc(/C=C/c3cccc(Cl)c3)n2C)n(C)c1=O`, the “activation” value was -6.52%. The value for `COC(=O)C(C)(N)Cc1ccc(O)cc1` (stereo unspecified) was 4.04%.

Take `C#CC(N)CCC(=O)O` (stereo unspecified): the “activation” value was 0.0874%. The value for `CC(C)(C)NCC(O)COc1cccc2[nH]c(=O)[nH]c12` (stereo unspecified) was -5.79%.

Consider `NC(N)=[N+]1CCc2ccccc2C1`, for which the “activation” value is -13%.

On to `O=C(O)CCC/C=C\C[C@@H]1[C@@H](/C=C/[C@H](O)C2Cc3ccccc3C2)[C@@H](F)C[C@@H]1O`, for which the “activation” value was -12%. The same measure for `NC(=O)CC[C@H](N)C(=O)O`: -5.03%; for `CCCCCCCCCCCCCCSCC(=O)O`: -5.42%. For the compound `COc1ccccc1N1CCN(CCCCN2C(=O)c3ccccc3C2=O)CC1`, the “activation” value was 11.8%. For `O=C(O)c1cccnc1C(=O)O`, the “activation” value is 10%.
